# Bioassay records as filed in PubChem.
# ATG4B inhibitor: inhibitors of human ATG4B cysteine protease. ATG4B cleavage of LC3-PLA2, NBD-HPC fluorescence, 1 h. inhibition, % at 8.33 µM. 340,000 tested, 0.51% active. AID 504462; in the data active = inhibition above about 40%
# Target sequence (Q9Y4P1 whole entry, looked up): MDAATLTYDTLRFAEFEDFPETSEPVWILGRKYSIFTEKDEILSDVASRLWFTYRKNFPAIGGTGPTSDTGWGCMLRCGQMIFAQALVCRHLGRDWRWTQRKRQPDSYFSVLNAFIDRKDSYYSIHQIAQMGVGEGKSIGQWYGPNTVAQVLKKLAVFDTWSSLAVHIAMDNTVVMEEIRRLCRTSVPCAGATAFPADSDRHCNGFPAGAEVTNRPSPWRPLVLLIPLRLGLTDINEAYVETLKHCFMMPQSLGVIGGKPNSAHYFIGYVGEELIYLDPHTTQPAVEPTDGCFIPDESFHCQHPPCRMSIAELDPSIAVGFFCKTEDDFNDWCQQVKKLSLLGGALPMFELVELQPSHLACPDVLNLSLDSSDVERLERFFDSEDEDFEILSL
# CHRM1 antagonist: antagonists of human M1 muscarinic receptor | 360,000 tested, 1.3% active | AID 588852 | inhibition, % at 3 µM | CHO-K1 hM1, Fluo-8 calcium fluorescence, ACh EC80 antagonist | P11229;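 active = percent inhibition above its own plate's cutoff, namely the mean of that plate's compound wells plus 3 SD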;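 also: peak over basal fluorescence ratio during 140 s after agonist addition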
# SKN-1 inh: blocks SKN-1 activity in C. elegans; inhibition, % at 21.8 µM; C. elegans VP596 Pgst-4::GFP/RFP ratio, acrylamide-induced, 24 h; 360,000 tested, 0.49% active;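 active = interference check ratio from 0.5 to 1.5 plus GFP to RFP signal ratio inhibition reaching or exceeding a fixed threshold, cut at about 30% in these data, passing the limit was not always enough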
# M1 ag: activates human CHRM1 receptor; P11229; CHO-K1 hM1, Fluo-8 calcium fluorescence, agonist mode; 0% DMSO, 100% acetylcholine EC100; activation, % at 3 µM; 360,000 tested, 0.33% active; AID 588814;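 active = activation above the run's mean compound activation plus 3 SD, cut at about 16% in these data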;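 also: peak over basal fluorescence ratio within a 140 s kinetic read after compound addition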
# CHRM1 PAM: positive allosteric modulators of human M1 muscarinic receptor; CHO-K1 hM1, Fluo-8 calcium fluorescence, ACh EC20; 0% = ACh EC20, 100% = maximal ACh; P11229; activation, % at 3 µM; 360,000 tested, 0.088% active; in the data active = activation above about 19%, passing the limit was not always enough
# Myeloid diff MLP: promotes myeloid progenitor differentiation; calls only at 10 µM; 360,000 tested, 1% active; ER-HoxA9 myeloid progenitors, lysozyme-GFP differentiation, flow cytometry;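 active = normalized GFP-positive differentiation at or above the plate's own cutoff, the solvent-only control mean plus 3 SD; inconclusive = no clear call, values can overlap the other calls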;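 also: cells exposed to compound for four days before flow analysis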
# Hits are given with their value; 0 = inactive; ? = inconclusive; - = not tested or not shown; + = active, no number. Only some compounds are listed: those with a hit (about 3.5% of all), similar ones and a draw of the others.
SMILES,ATG4B inhibitor,CHRM1 antagonist,SKN-1 inh,M1 ag,CHRM1 PAM,Myeloid diff MLP
O=C(O)c1ccc([N+](=O)[O-])c2c1C(=O)c1ccccc1C2=O,0,0,0,0,0,0
CC(=O)c1c(C)[nH]c(C(=O)OCC(=O)Nc2ccc3c(c2)OCCO3)c1C,0,0,0,0,0,0
NC(=O)c1ccsc1NC(=O)COC(=O)Cc1cccc2ccccc12,0,40,0,0,0,0
CN(C(=S)NC(=O)c1ccc(Cl)cc1)C1CCCCC1,0,0,0,0,0,-
Cc1nc(NC(=O)c2cccs2)ccc1Br,0,0,36,0,0,0
O=c1nc(-c2ccccc2)c2cc(Br)ccc2[nH]1,0,0,0,0,0,0
CCCCCCCCN1C(=O)[C@H](CC(=O)N2CCN(C(=O)OCC)CC2)C[C@@]2(C(=O)OCC)CCCC=C12,-,-,0,-,-,0
Cc1ccc(SCC(=O)Nc2ccc(N3CCN(C)CC3)c(F)c2)c(C)c1,0,30.4,0,0,0,0
CC(C)(C)c1ccc(C(=O)NC(=S)NNC(=O)c2cccs2)cc1,0,26.7,0,91.9,0,0
CCN(CC)CCn1c2c(c(SCC(=O)Nc3cccc(C(C)=O)c3)nc1=O)CCCC2,0,61,0,0,0,0
COc1ccc(C(=O)OCC(=O)NCC2CCCCC2)c(OC)c1,0,0,0,0,0,0
COC(=O)c1ccc(CSc2nc3scc(-c4cccs4)c3c(=O)[nH]2)o1,53.5,0,0,0,0,0
Cc1cc(F)cc(C)c1Cn1cnc2c(cnn2C(C)(C)C)c1=O,0,0,0,0,0,0
Cc1ccc2c(c1)nnn2C1CCN(S(=O)(=O)c2cccc(S(=O)(=O)N(C)C)c2)CC1,0,37,0,0,0,0
C=C(C)CN1C(=O)C2(OCCO2)c2ccccc21,0,0,0,0,0,-
COc1cccc(NC(=O)Nc2ccc(C(C)(C)C)cc2)c1,0,26,0,0,0,0
CCN(C[C@H]1N[C@@](C)(C(=O)OC)[C@H]2C(=O)N(C)C(=O)[C@@H]12)S(=O)(=O)c1ccc(OC)cc1,-,0,0,0,0,0
c1ccc(CC[C@@H]2CC[C@@H](CCc3ccccc3)N2)cc1,0,32,0,0,0,0
Cc1ccc(NC(=O)CNC(=O)c2cccc(C)c2)nc1,0,0,0,21,0,0
CC(C)n1cnc2c(N(C)c3ccccc3)nc(N(CCN(C)C)Cc3ccccc3)nc21,0,0,0,0,0,+
CCn1c(SCC(=O)Nc2ccc3[nH]c(=O)[nH]c3c2)nc2ccccc21,0,50,0,0,0,0
C(=C1c2ccccc2-c2ccccc21)c1ccncc1,0,0,40,0,0,0
O=C(Nc1nnc([C@H]2C[C@H](O)[C@@H](CO)O2)s1)NC(c1ccccc1)c1ccccc1,-,0,0,0,0,0
CNC(=O)c1c(NC(=O)c2ccc(N3C(=O)CCC3=O)cc2)sc2c1CCC(C)C2 (centres undefined),0,0,41,0,0,0
CSc1ccc(CN2CCC(C)(Oc3ccc(CC#N)cc3)C2)cc1 (centres undefined),-,29.3,0,0,0,-
SMILES,ATG4B inhibitor,CHRM1 antagonist,SKN-1 inh,M1 ag,CHRM1 PAM,Myeloid diff MLP
O=[N+]([O-])c1ccc(NN=C2CC3CCC2C3)c([N+](=O)[O-])c1 (centres undefined),-,39,0,0,0,0
COc1ccc(C(CNC(=O)C2CC(=O)N(Cc3ccccc3)C2)N2CCOCC2)cc1 (centres undefined),0,0,0,0,0,0
O=C(COc1cccc2cccnc12)N/N=C/c1ccccc1O,0,0,0,0,0,0
CCOC(=O)c1c(-c2ccccc2)csc1NC(=O)/C(C#N)=C\c1ccc(O)c(OC)c1,0,0,0,0,0,+
Brc1ccc(-c2cn3ccccc3n2)s1,0,0,83.8,0,0,0
Clc1ccc(-c2nc3cc(CN4CCCCC4)ccc3o2)cc1,0,0,76.6,0,0,0
Cc1ccsc1C=Nc1ccc(O)cc1,0,0,28.0,0,0,0
COc1ccc(Cl)cc1NC(=O)CN(C)C(=O)c1sccc1-c1ccccc1,0,0,0,0,0,0
CCCn1cc(S(=O)(=O)c2ccc(F)cc2)c(=O)c2cc(OCC)ccc21,0,0,0,0,0,+
Cc1ccc(S(=O)(=O)N2CCN(C(=O)CN(Cc3ccco3)Cc3cccs3)CC2)cc1,0,0,0,0,0,0
CCOC(=O)N1CCN(S(=O)(=O)N2CCCC(C(=O)NCc3cc(Br)ccc3OC)C2)CC1 (centres undefined),-,0,0,0,0,0
c1cc(CNc2ccc3c(c2)OCO3)ccn1,0,0,36.9,0,0,0
COc1cc(NC(=S)NC2CC(C)(C)NC(C)(C)C2)cc(OC)c1,0,0,0,0,0,0
O=C(Nc1cccc(-c2nc3ccccc3o2)c1)c1ccc(N2C(=O)C3C4C=CC(C4)C3C2=O)cc1 (centres undefined),0,37.0,0,0,0,?
CCN(CC)CCOC(=O)C1(c2ccccc2)CCCC1,0,100,0,0,0,0
CCN(CC)CCOC(=O)c1ccc(NC(=O)CCCN2C(=O)/C(=C/c3cccs3)SC2=S)cc1,0,36,0,0,0,0
CC(OCCN1CCCC1)(c1ccc(F)cc1)c1ccc(F)cc1,0,92,0,0,0,0
NS(=O)(=O)c1ccc2nc(-c3ccccc3)c(-c3ccccc3)nc2c1,0,0,0,0,0,0
CCOC(=O)c1ccc(COC(=O)c2ccc3c(c2)-c2ccccc2C3=O)cc1,0,0,0,0,0,0
O=C1CC(Sc2ccc(Cl)cc2)C(=O)N1c1ccc2c(c1)OCCO2 (centres undefined),0,0,0,0,0,0
Cc1ccc2nc3c(cc(C(=O)NCCc4ccccc4)c(=N)n3CCN3CCOCC3)c(=O)n2c1,0,0,0,0,0,+
CSc1ccccc1-c1ccc2nccn2c1,-,35,0,0,0,0
CCN(CC)CCCNc1ncnc2scc(-c3ccc(F)cc3)c12,0,34,0,0,0,0
O=C(CSc1nnnn1C1CCCCC1)Nc1ccccc1F,0,0,0,0,0,0
CCOc1ccc2nc(SCC(=O)N3c4ccccc4Sc4ccccc43)sc2c1,0,0,0,0,0,0
CC(C)CN(C)C(=O)CCc1nnc(Cc2cccc(C(F)(F)F)c2)o1,0,0,0,0,0,0
COc1cccc(C(=O)NCCNC(=O)c2cnccn2)c1,0,0,0,0,0,?
